{"source": "paper PMC11062922", "about": "(Nature Chemical Biology, 2023)", "set-up_in_all_cases": "species or system human, MV4-11 + K-562 + COLO205 + SK-N-BE2 + OVCAR-8", "key": {"[1]": {"system": "SMG1", "conditions": "read-out: apparent Kd; compound concentrations: 100 nM and 1000 nM (sheet 'Samples'), CATDS: 0.40091827457547202; n = 1"}, "[2]": {"system": "PRKG1", "conditions": "read-out: apparent Kd; compound concentrations:100 nM and 1000 nM (sheet 'Samples'); n = 1"}, "[3]": {"system": "PRKX", "conditions": "read-out: apparent Kd; compound concentrations:100 nM and 1000 nM (sheet 'Samples'); n = 1"}, "[4]": {"system": "ROCK2", "conditions": "read-out: apparent Kd; compound concentrations:100 nM and 1000 nM (sheet 'Samples'); n = 1"}, "[5]": {"system": "RAB6A;RAB6B", "conditions": "read-out: apparent Kd; compound concentrations: 100 nM and 1000 nM (sheet 'Samples'), CATDS: 6.2517900726017095E-2; n = 1"}, "[6]": {"system": "HMOX2", "conditions": "read-out: apparent Kd; compound concentrations:100 nM and 1000 nM (sheet 'Samples'); n = 1"}, "[7]": {"system": "GRAMD1A", "conditions": "read-out: apparent Kd; compound concentrations: 100 nM and 1000 nM (sheet 'Samples'), CATDS: 4.7101579015389999E-2; n = 1"}, "[8]": {"system": "MAP4K4", "conditions": "read-out: apparent Kd; compound concentrations: 100 nM and 1000 nM (sheet 'Samples'), CATDS: 5.45482325953821E-2; n = 1"}, "[9]": {"system": "HSP90AA1", "conditions": "read-out: apparent Kd; compound concentrations: 100 nM and 1000 nM (sheet 'Samples'), CATDS: 6.9109754816413196E-2; n = 1"}, "[10]": {"system": "HSPE1", "conditions": "read-out: apparent Kd; compound concentrations: 100 nM and 1000 nM (sheet 'Samples'), CATDS: 0.293798637885134; n = 1"}, "[11]": {"system": "PGK1", "conditions": "read-out: apparent Kd; compound concentrations: 100 nM and 1000 nM (sheet 'Samples'), CATDS: 0.39771264362053399; n = 1"}, "[12]": {"system": "CSNK1E", "conditions": "read-out: apparent Kd; compound concentrations:100 nM and 1000 nM (sheet 'Samples'); n = 1"}, "[13]": {"system": "CAMK2G", "conditions": "read-out: apparent Kd; compound concentrations:100 nM and 1000 nM (sheet 'Samples'); n = 1"}, "[14]": {"system": "AGPS", "conditions": "read-out: apparent Kd; compound concentrations:100 nM and 1000 nM (sheet 'Samples'); n = 1"}, "[15]": {"system": "IGF1R", "conditions": "read-out: apparent Kd; compound concentrations: 100 nM and 1000 nM (sheet 'Samples'), CATDS: 4.98725467652835E-2; n = 1"}, "[16]": {"system": "INSR", "conditions": "read-out: apparent Kd; compound concentrations: 100 nM and 1000 nM (sheet 'Samples'), CATDS: 5.9878421296946899E-2; n = 1"}}, "data": [{"smiles": "COc1ccc(-c2ccncc2)cc1C(N)=O", "note": "[GSK605714A]", "values": [{"measurement": "potency estimated from few doses", "setting": "[1]", "value": 1830, "unit": "nM"}]}, {"smiles": "COc1ccc(C2=NC(c3ccc(Cl)cc3F)C(C(=O)Nc3ccc4[nH]ncc4c3)=C(C)N2)cn1.O=C(O)C(F)(F)F", "note": "(stereo not shown) [GSK534913A]", "values": [{"measurement": "potency estimated from few doses", "setting": "[2]", "value": 825, "unit": "nM"}, {"measurement": "potency estimated from few doses", "setting": "[3]", "value": 758, "unit": "nM"}, {"measurement": "potency estimated from few doses", "setting": "[4]", "value": 131, "unit": "nM"}]}, {"smiles": "Fc1cccc(COc2ccc(Nc3ncncc3C#Cc3ccccc3)cc2Cl)c1", "note": "[GW651576X]", "values": [{"measurement": "potency estimated from few doses", "setting": "[5]", "value": 1160, "unit": "nM"}]}, {"smiles": "Nc1c(C(=O)c2ccccc2)cnn1-c1ccc(F)cc1", "note": "[RO1151246-000]", "values": [{"measurement": "potency estimated from few doses", "setting": "[6]", "value": 2210, "unit": "nM"}]}, {"smiles": "COc1ccc(-c2nn3ncccc3c2-c2ccnc(Nc3ccc4c(c3)OCCO4)n2)cc1", "note": "[GW827106X]", "values": [{"measurement": "potency estimated from few doses", "setting": "[7]", "value": 1730, "unit": "nM"}, {"measurement": "potency estimated from few doses", "setting": "[8]", "value": 1220, "unit": "nM"}]}, {"smiles": "Cc1[nH]nc2c1N=C(c1ccccc1Cl)c1cc([N+](=O)[O-])ccc1N2", "note": "[RO0274406-000]", "values": [{"measurement": "potency estimated from few doses", "setting": "[9]", "value": 1380, "unit": "nM"}, {"measurement": "potency estimated from few doses", "setting": "[10]", "value": 60.7, "unit": "nM"}, {"measurement": "potency estimated from few doses", "setting": "[11]", "value": 37.7, "unit": "nM"}]}, {"smiles": "Fc1ccc(-c2ncn(C3CCNCC3)c2-c2ccnc(Oc3ccc4c(c3)OCO4)n2)cc1", "note": "[SB-250715]", "values": [{"measurement": "potency estimated from few doses", "setting": "[12]", "value": 811, "unit": "nM"}]}, {"smiles": "Cl.Oc1ccc2ncnc(Nc3ccc(OCc4ccccc4)cc3)c2c1", "note": "[GI262866A]", "values": [{"measurement": "potency estimated from few doses", "setting": "[13]", "value": 385, "unit": "nM"}]}, {"smiles": "COc1ccc(COc2ccc(Cc3cnc(N)nc3N)cc2OC)cc1", "note": "[GW632580X]", "values": [{"measurement": "potency estimated from few doses", "setting": "[14]", "value": 1650, "unit": "nM"}]}, {"smiles": "COc1cc(N2CCN(C(C)C)CC2)ccc1Nc1nc(Nc2cccc(F)c2C(=O)O)c2cc[nH]c2n1", "note": "[GSK1819799A]", "values": [{"measurement": "potency estimated from few doses", "setting": "[15]", "value": 1270, "unit": "nM"}, {"measurement": "potency estimated from few doses", "setting": "[16]", "value": 816, "unit": "nM"}]}]}
